Consider 14 compounds from publication PMC7826789 (International Journal of Molecular Sciences, 2021).

SMILES strings stand for the structures.

With `O=C(Nc1n[nH]c2cc(-c3ccsc3)ccc12)C1CC1` [SB-732932], the Kinases covered result with CDKL2 is “CDKL2”.
As for `Cc1cc(NC(=O)c2cccc(NC(=O)/C=C/CN(C)C)c2)ccc1Nc1nccc(-c2cccnc2)n1` [JNK-IN-7], the Kinases covered entry is on record as “CDKL5” with CDKL5 and “DRAK1” in the assay with DRAK1.
As to `CCC(NN(C)C)=C1C(=O)Nc2ccc(C(C)=O)cc21` [BI00036838], the figures for the Kinases covered result with CDKL5, in the assay on DYRK1B and in the assay on DYRK2 were “CDKL5”, “DYRK1B” and “DYRK2”, respectively.
Take `COc1cc(Nc2cnc(C#N)c(O[C@H](C)CN(C)C)n2)ncc1-c1cnn(C)c1` [CCT244747]: the Kinases covered entry in the assay on CHEK1 is recorded as “CHEK1”.
For the compound `FC1=CC(C3=NC2=CC(OC)=C(OC)C=C2C(N[C@H]4[C@H]([C@](C)(O)C)CNC4)=N3)=C(O)C=C1.Cl.Cl` [CCT241533], the Kinases covered entry with CHEK2 is reported as “CHEK2”.
`CNc1nc(Nc2ccc(C(=O)N3CCOCC3)cc2OC)nc2[nH]cc(Cl)c12` [JH-II-127]: the Kinases covered result in the assay with CHK2 is given as “CHK2”.
Regarding `O=C(Nc1ccccc1)Nc1cccc(Oc2ccc3nccn3n2)c1` [TPKI-39], the results for the Kinases covered result in the assay with CIT and in the assay with CSF1R were “CIT” and “CSF1R”, respectively.
As to `CC(C)C(=O)N[C@@H]1CCN(C(=O)Nc2nc3c(s2)-c2nc(-c4ccccc4Cl)ncc2CC3)C1` [BI00047804], the Kinases covered entry is on record as “CLK3” in the assay with CLK3 and “CLK4” in the assay with CLK4.
For `CCCNC(=O)c1ccc(Nc2ncc(C(F)(F)F)c(Nc3ccccc3C(C)=O)n2)c(Br)c1` [BI00801818], the Kinases covered entry with CLK4 was “CLK4”.
As for `Cn1ccc2ncnc(Oc3ccc(NC(=O)Nc4ccccc4)cc3)c21` [TPKI-69], the Kinases covered result in the assay on CSF1R is given as “CSF1R”.
As to `Nc1nccc(-c2c(-c3ccc(F)cc3)ncn2C2CCN(Cc3ccccc3)CC2)n1` [SB-219980], the figures for the Kinases covered entry in the assay on CSNK1A1, in the assay with CSNK1D and in the assay with CSNK1E were “CSNK1A1”, “CSNK1D” and “CSNK1E”, respectively.
Regarding `Fc1ccc(-c2nn3ccccc3c2-c2ccncc2)cc1` [GW434756X], the Kinases covered entry in the assay with CSNK1A1 is “CSNK1A1”.
For the compound `Cc1nccc(-c2c(-c3ccc(F)cc3)ncn2CCCN2CCOCC2)n1` [SB-282975], the Kinases covered result in the assay with CSNK1D is on record as “CSNK1D”.
As to `C[C@@H]1CCN(C(=O)CC#N)C[C@@H]1N(C)c1ncnc2[nH]ccc12` [PFE-PKIS 25], the Kinases covered entry in the assay with DCLK3 is on record as “DCLK3”.
